Hits are enriched below; roughly 4% of the tested compounds scored in any of these assays.
BoNT A protease: BoNT A light chain protease inhibition. multiplex microsphere protease substrate cleavage, flow cytometry. inhibition, % at 10 µM. 360,000 compounds, 0.17% hits. AID 588499; further: plate controls were buffer without enzyme for full effect and enzyme alone for no effect
MazEF act: activators of E. coli MazEF toxin-antitoxin RNase. AID 504720. 350,000 compounds, 0.32% hits. FAM/BHQ RNA-DNA oligo cleavage fluorescence, 5 h. activation, % at 20 µM; in the data active means activation above about 50%
DUSP3 inh: blocks human VHR1 dual specificity phosphatase; inhibition, % at 13.3 µM; recombinant VHR phosphatase, pNPP absorbance; 290,000 compounds, 0.52% hits; P51452; in the data active means inhibition above about 50%
BoNT-F LC inh: blocks Botulinum neurotoxin F light chain protease. inhibition, % at 10 µM. 360,000 compounds, 0.22% hits. Multiplex microsphere protease cleavage assay, flow cytometry; in the data active means inhibition above about 35%, passing the limit was not always enough; inconclusive means no clear call, values can overlap the other calls; further: plate controls were buffer without enzyme for full effect and enzyme alone for no effect
Autofluor counter: counter-screen for toxin protease inhibitors: compound fluorescence | compound autofluorescence counterscreen, microsphere flow cytometry; hits give high values | 360,000 compounds, 3.1% hits | fluorescence intensity (concentration not given with the values) | AID 624483; in the data active means fluorescence intensity above about 16000; inconclusive means no clear call, values can overlap the other calls
Anthrax LF prot: blocks Bacillus anthracis lethal factor protease | multiplex microsphere protease cleavage assay, LF | inhibition, % at 10 µM | 360,000 compounds, 0.12% hits | AID 588501; further: plate controls were buffer without enzyme for full effect and enzyme alone for no effect
An asterisk follows results filed as active; ? = inconclusive; · = no result given. Unless noted, no stated cut-off is given here; in the data, active means inhibition above about 30%; inconclusive means no clear call, values can overlap the other calls; inactive means below that.

SMILES	BoNT A protease	MazEF act	DUSP3 inh	BoNT-F LC inh	Autofluor counter	Anthrax LF prot
O=C(COC(=O)c1ccccn1)NCc1ccc(Cl)cc1Cl	-3	7	·	-7	9588	-1
COC(=O)c1ccc(NS(=O)(=O)c2cccc3cccnc23)cc1	4	6	-15	8	18372*	0
Clc1ccc(OCc2nnc(-c3ccccc3Br)o2)cc1	0	-7	10	0	16365*	-6
O=C(Nc1ncc2c(n1)-c1ccccc1CC2)c1ccc(Cl)cc1	2	0	27	3	22185*	2
O=C1N=C(N2CCOCC2)S/C1=C/c1ccc(-c2ccccc2Cl)o1	0	107*	0	3	4376	-8
COc1ccc(C2=Nn3c(nnc3-c3ccc(OC)cc3)SC2)cc1	-3	5	17	-6	11951	-8
O=C(O)CCCCCNC(=O)CCn1nnc2ccccc2c1=O	?	-4	8	6	21187*	-2
CCN1C(=O)/C(=C\C=C2/C=CC=CN2CC)SC1=S	1	-269	-2	-3	2425	0
Cc1ccc(NC(=O)CC2SC3=NCCN3C2=O)cc1 (stereo not given)	2	0	13	0	22351*	0
CCc1nc2ccccc2n1Cc1ccccc1OC	0	0	10	-4	2792	-3
O=C(NC1CCCCCCC1)C1c2ccccc2C(=O)N1Cc1ccco1 (stereo not given)	1	-11	17	9	9541	1
Nc1ccc(C#Cc2ccccc2)cc1	?	-3	17	1	20219*	1
CCOC(=O)N1CCN(C(=O)CCc2c(C)nc3c(c(C)nn3-c3ccc(C)c(C)c3)c2C)CC1	-1	9	-21	-4	20186*	-8
Cc1nn(-c2ccccc2)c2c1C1(C(=O)N3c4c(cccc41)C(C)CC3(C)C)C(C#N)=C(N)O2 (stereo not given)	2	-2	15	0	22394*	-1
Cc1ccc(/C=C2\SC(=S)N(C3CCS(=O)(=O)C3)C2=O)cc1 (stereo not given)	2	-15	25	3	3047	-4
Cc1ccc(CSc2nnc(-c3ccco3)n2N)cc1	0	-8	64	1	23093*	-2
O=C(Nc1nc(-c2ccccc2)cs1)C1CCCCN1S(=O)(=O)c1ccc(Cl)cc1 (stereo not given)	1	-11	2	-5	16281*	-5
NC(=O)c1ccc(NCCc2ccccc2)c([N+](=O)[O-])c1	-1	1	-7	-2	4364	-4
COc1cc2c(C#N)c(N3CCc4ccccc4C3)nc(N)c2c(N)n1	3	62*	21	-7	3674	0
COc1ccccc1N1CCN(C(=O)C2CCC(Cn3c(=S)[nH]c4ccccc4c3=O)CC2)CC1 (stereo not given)	-3	-5	-9	-8	17156*	2
Cn1c(CN2CCCCC2)nc2cc(NC(=O)c3ccccc3)ccc21	2	5	-2	1	22188*	4
CCOc1cc(C(=S)N2CCOCC2)ccc1OS(=O)(=O)c1ccc(C)cc1	-1	7	16	?	3893	-10
COc1ccccc1Nc1nc2ccc(C)cc2cc1C#N	6	78*	37	24	?	1
CC(C)Cn1c(-c2csc3c2CCCC3)n[nH]c1=S	-3	0	12	-8	17069*	-7
COc1cccc(NC2C=CS(=O)(=O)C2)c1 (stereo not given)	-2	6	-9	-9	5477	1
SMILES	BoNT A protease	MazEF act	DUSP3 inh	BoNT-F LC inh	Autofluor counter	Anthrax LF prot
O=[N+]([O-])c1ccc(/C=N/NC2=NS(=O)(=O)c3ccccc32)cc1	0	0	-7	3	2301	0
Cc1ccc(S(=O)(=O)N2c3ccccc3OCC2c2ccccc2)cc1 (stereo not given)	0	8	13	4	4424	-4
CC(=O)c1ccc(NC(=O)C2CC(c3ccc(F)cc3)=NO2)cc1 (stereo not given)	-1	5	25	-3	23509*	-2
COc1ccccc1N1CCN(C(c2cc3cc(C)ccc3[nH]c2=O)c2nnnn2C2CCCC2)CC1 (stereo not given)	2	-3	-5	3	21854*	0
O=C/C(=C\Nc1ccccn1)c1nc2ccccc2o1	?	7	-1	-6	17474*	-1
O=C(COc1ccc(S(=O)(=O)NC2CCCCC2)cc1Cl)NCc1ccc2c(c1)OCO2	0	1	9	-3	10786	-2
CCOc1ccc(-n2c(SCC(=O)Nc3ccc4c(c3)OCO4)nc3ccccc3c2=O)cc1	0	3	7	-16	3427	-7
OCCCCNCc1ccc(OCc2ccccc2Cl)cc1	0	6	14	-16	9313	-6
Brc1ccc([C@H]2C=C[C@H]3CCCN4CC[C@H]2[C@@H]3[C@]42CO2)cc1	-1	·	·	-12	5977	-11
